VHR inh abs: DUSP3 (human) phosphatase inhibition; P51452; recombinant VHR phosphatase, pNPP absorbance; inhibition, % at 13.3 µM; 290,000 tested, 0.52% active; in the data active means inhibition above about 50%
Target sequence (P51452 whole entry, looked up): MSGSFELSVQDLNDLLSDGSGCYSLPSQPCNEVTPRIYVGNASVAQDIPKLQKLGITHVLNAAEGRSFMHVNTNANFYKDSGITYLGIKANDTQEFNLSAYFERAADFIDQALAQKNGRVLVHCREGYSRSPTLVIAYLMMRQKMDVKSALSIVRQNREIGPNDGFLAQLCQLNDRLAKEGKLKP
MazF activator: activators of E. coli MazEF toxin-antitoxin RNase | activation, % at 20 µM | FAM/BHQ RNA-DNA oligo cleavage fluorescence, 5 h | 350,000 tested, 0.32% active | P0AE70 | AID 504720; in the data active means activation above about 50%
Target sequence (P0AE70 whole entry, looked up): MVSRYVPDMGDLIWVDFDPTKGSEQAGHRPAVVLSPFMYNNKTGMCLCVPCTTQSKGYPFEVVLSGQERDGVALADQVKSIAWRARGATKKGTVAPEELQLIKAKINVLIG
CCHF vOTU inh: blocks the CCHF virus ovarian tumor domain protease; CCHFV vOTU protease, Pep-AMC fluorescence; inhibition, % at 11.5 µM; 370,000 tested, 0.55% active; AID 651958; in the data active means inhibition above about 30%; further: 0% = vehicle wells with enzyme and 100% = no enzyme wells
Y pestis TopoI: inhibitors of Yersinia pestis topoisomerase I | Y. pestis Topo-I cleavage product accumulation, plate reader | AID 504884 | 360,000 tested, 0.064% active | activity, % at 10 µM; in the data active means activity above about 50%, passing the limit was not always enough
BH1578 lux ind: inducers of Vibrio cholerae quorum light production without autoinducers; V. cholerae BH1578 lux reporter, luminescence, 6 h; activation, % at 18.7 µM; 350,000 tested, 0.16% active; in the data active means activation mostly above about 9.7%, no sharp cut-off
PrPC TRFRET: reduces human prion protein on the cell surface; inhibition, % at 13.8 µM; cell surface PrPC, TR-FRET read-out; 370,000 tested, 0.43% active; P04156; in the data active means inhibition above about 24%; further: 0% = median of the test wells and 100% = reference compound wells
The depositor's hits bear a star; i = inactive; . = no result shown; + = active, no number. Most compounds without a hit are left out; they make up all but 1.8% or so of the library.

SMILES	VHR inh abs	MazF activator	CCHF vOTU inh	Y pestis TopoI	BH1578 lux ind	PrPC TRFRET
CCOc1ccc(Oc2ccc(S(=O)(=O)N3CCOCC3)cc2NC(=O)C2=COCCO2)cc1	.	-5.3	-2.5	62.0*	i	2.7
N#C/C(=C\c1ccccn1)c1nc2ccccc2s1	32.9	66.7*	-9.5	11.0	-0.2	-8.2
N#CC(C#N)=C1C=C2C=C(N3CCCCC3)CCC2CC1 (centres undefined)	2.1	+	.	.	.	.
CCCCOCCCNC(=O)C[C@H]1C[C@@]2(C(=O)OC)C(=C[C@H](C(C)C)O[C@@H]2C2CC2)N(Cc2ccc3c(c2)OCO3)C1=O	.	.	13.8	.	.	8.5
Cc1ccc(N2CC(C(=O)Nc3nnc(SCC(N)=O)s3)CC2=O)cc1 (centres undefined)	40.9	2.6	3.4	-3.1	0.7	-4.2
Cc1cc(N2CCN(c3ccccc3)CC2)nc(NCc2ccccc2)n1	14.0	55.1*	3.6	3.5	i	-10.8
CCc1ccc(C(=O)NNc2cc(Cl)cc(Cl)c2)cc1	21.0	-16.0	-0.5	-2.7	-12.4	13.5
NC(=O)c1cc2ccc(O)cc2oc1=NCc1ccccc1	26.7	785.0*	-348.8	-11.0	-1.0	2.6
CC(C)Cc1nnc(NC(=O)CCC(=O)N2CCN(c3ccc(Cl)cc3)CC2)s1	3.9	6.0	2.8	13.1	-0.2	3.2
CN(C)C(=O)c1cnc(Cc2c[nH]c3ccccc23)c(I)c1	.	.	-1.3	14.9	i	-2.4
CCC(=O)N[C@@H]1C[C@@H]2O[C@@H](CO)CC[C@@H]2O[C@@H]1CCc1ccc(-c2cccc(OC)c2)cc1	.	.	-2.6	.	.	5.3
CCOC(=O)C1=C(N)N(c2ccccc2Oc2ccccc2)C(=O)C1	31.6	0.5	11.9	3.5	-1.1	-0.7
CCCCN(C(=O)NC(=O)Nc1ccccc1OCC)S(C)(=O)=O	35.1	3.5	-3.6	-3.2	37.7*	4.2
CC(C)(C)Nc1nc(N2CCCC2)nc(N2CCCC2)n1	27.7	0.2	10.4	8.4	16.7*	12.4
CN(CC(=O)Nc1ccccc1-c1ccccc1)C1CCCCC1	8.9	0.3	10.3	58.4*	-0.3	7.1
CN(C)C1=NCCN1CC1CCCCCC1	.	11.6	9.4	-0.2	1.3	-3.9
Cc1c(N=Cc2c(O)n(C)c(=O)c3ccccc23)c(=O)n(-c2ccccc2)n1C	9.7	299.7*	.	3.8	0.9	.
CCN1C(=O)c2cccc3c(NC(=O)c4ccc5c(c4)OCCO5)ccc1c23	21.6	94.8*	8.5	-2.4	i	-0.5
CN(CCc1ccccc1)C(=O)c1cc2ccccn2n1	.	.	0.2	.	.	8.6
C=CCN1C(=O)[C@@H](CC(=O)NCc2ccc(OC)c(OC)c2)[C@]2(C(=O)OCC)CCCCC/C=C/12	.	.	-5.2	.	.	-1.6
CCN(C[C@H]1N[C@@](Cc2ccccc2)(C(=O)OC)[C@H]2C(=O)N(Cc3ccccc3)C(=O)[C@@H]12)S(=O)(=O)c1ccc(OC)cc1	.	-4.9	1.8	42.3	i	-3.9
Cc1cccc(NC(=O)/C(=C\c2cccs2)NC(=O)c2ccccc2)c1	-0.1	58.9*	.	0.7	.	.
NNS(=O)(=O)c1ccc2c(c1)Cc1cc(S(=O)(=O)NN)ccc1-2	44.8	154.2*	8.9	7.1	-0.5	5.9
CNC(=S)N/N=C/c1c(Cl)cccc1Cl	-14.0	0.2	-4.3	-0.6	i	7.8
CCCNC(=O)NC(=O)CSc1nnc(-c2c[nH]c3ccccc23)o1	26.8	9.8	-5.7	19.8	i	4.6
SMILES	VHR inh abs	MazF activator	CCHF vOTU inh	Y pestis TopoI	BH1578 lux ind	PrPC TRFRET
Cc1cccc(NC2=C/C(=N/S(=O)(=O)c3cccs3)c3ccccc3C2=O)c1	-3.9	-2.8	27.1	-2.7	-0.3	0.4
COc1ccc(C(=O)NC(C)c2nnc(SCC(=O)NC3CCCCC3)n2C)cc1 (centres undefined)	13.0	-10.1	-3.5	0.4	i	3.2
COc1ccc(Cn2c(O)c(C=Nc3ccc(O)cc3)c3ccccc3c2=O)cc1	-31.6	-7.5	-5.6	-16.7	-0.2	-5.8
c1ccc(-c2csc(-c3ccncc3)n2)cc1	52.5*	13.5	4.8	5.4	i	-17.0
Cc1ccccc1-n1c(SCc2c(C)noc2C)nnc1-c1cccnc1	13.6	70.1*	13.5	0.1	-0.5	1.9
CCOC(=O)c1sc(C)c2c1NC1(CCCCC1)NC2=O	37.3	13.5	-26.9	-0.8	i	-3.6
O=C(NCc1nnc(SCC(=O)N2CCOCC2)o1)c1ccccc1	.	4.7	7.1	-1.4	i	-0.4
NC(=O)c1ccc(N=C2C(=O)Nc3ccc([N+](=O)[O-])cc32)cc1	26.9	9.0	116.5*	-11.0	.	-8.3
Cc1ncoc1C(=O)NC1CC(C)(C)Cc2c1cnn2-c1ccc(F)cc1 (centres undefined)	53.4*	-4.2	-2.1	-5.1	-1.4	9.8
CC1CC(=O)C2=C(C1)OC(N)=C(C#N)C2c1coc2ccccc2c1=O (centres undefined)	-16.1	85.1*	1.5	-6.1	-0.7	1.5
COCCNC(=O)Cn1cc(/C=C2\C(=O)NC(=O)N(c3ccccc3F)C2=O)c2ccccc21	13.0	+	4.5	11.1	-1.4	8.9
Cc1ccc(OCc2nc(-c3ccccn3)no2)cc1	-2.5	-3.7	-13.1	-1.5	i	2.6
CCOC(=O)CNc1nc(C(C)(C)C)nc2c1nnn2Cc1ccccc1	20.4	-4.2	7.7	58.7*	1.9	-1.7
O=C(CNC(=O)c1ccc(S(=O)(=O)N2CCCC2)cc1)N/N=C/c1ccc(Cl)cc1Cl	5.7	74.3*	9.9	28.9	-0.2	-5.4
Cn1c2ccc(F)cc2c2nc3ccccc3nc21	38.8	111.4*	18.7	-6.7	i	-7.2
COc1ccc(S(=O)(=O)NC2CC(=O)N(c3cccc(F)c3)C2)cc1OC (centres undefined)	.	2.3	-5.6	-0.7	-5.6	2.2
Cc1ccc(F)c(CNC(=O)C2(C)CCCN2C(=O)C(C)C)c1F (centres undefined)	.	.	6.3	10.2	-5.0	5.9
Cc1cc(/C=C2\NC(=S)N(C)C2=O)ccc1N1CCCC1	39.8	213.9*	8.6	-23.2	0.4	4.1
CC1(C(=O)NS(=O)(=O)c2ccccc2C(F)(F)F)CCN1C(=O)CCc1ccccc1 (centres undefined)	.	.	-0.9	0.6	i	-5.4
O=C(Cn1ncc2c([nH]c3ccccc32)c1=O)N1CCN(c2ccc(F)cc2)CC1	51.3*	3.0	7.0	6.1	-0.1	-8.1
O=c1oc2ccccc2c2c1SC(C(F)(F)F)C2 (centres undefined)	56.3*	1.6	-130.2	11.8	7.7	-7.5
CCc1c(-c2ccc(F)cc2)ncn1CCc1ccccc1OC	.	.	1.9	.	.	7.9
Cc1ccc2cc3c(N)c4c(C)ccc(C)c4nc3nc2c1	7.2	55.2*	-4.1	-9.1	1.0	-1.4
O=C(NCc1ccco1)c1ccc(Cl)c(S(=O)(=O)N2CCc3ccccc32)c1	55.6*	3.2	-6.3	25.0	-0.4	1.7
